# In PubChem BioAssay (NCI):
# Compounds without any hit were thinned out: in the full panel of roughly 83,000, 20% have a hit.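 48-hour exposure, single concentration, 96-well plates; percent growth endpoint where 0 means no net growth. Active: below 10.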 A number with no mark means an inactive call. Activity calls are given as the source filed them.
# Experiments:
# Experiment in all cases: NCI-60 one-dose screen, 48 h (100 = growth as untreated, 0 = no growth, -100 = all killed)
# Details in all cases: 10 µM unless noted
# SK-MEL-2 melanoma = system: SK-MEL-2 melanoma
# EKVX NSCLC = system: EKVX NSCLC
# SN12C renal = system: SN12C renal
# UO-31 renal = system: UO-31 renal
# TK-10 renal = system: TK-10 renal
# ACHN renal = system: ACHN renal
# A498 renal = system: A498 renal
# CCRF-CEM leukemia = system: CCRF-CEM leukemia
# MOLT-4 leukemia = system: MOLT-4 leukemia
# SR leukemia = system: SR leukemia
# RPMI-8226 leukemia = system: RPMI-8226 leukemia
# OVCAR-8 ovarian = system: OVCAR-8 ovarian
# OVCAR-5 ovarian = system: OVCAR-5 ovarian
# OVCAR-4 ovarian = system: OVCAR-4 ovarian
# SK-OV-3 ovarian = system: SK-OV-3 ovarian
# IGROV1 ovarian = system: IGROV1 ovarian
# OVCAR-3 ovarian = system: OVCAR-3 ovarian
# HS 578T breast = system: HS 578T breast
# NCI/ADR-RES ovarian = system: NCI/ADR-RES ovarian
# CAKI-1 renal = system: CAKI-1 renal
Compound,growth (SK-MEL-2 melanoma),growth (EKVX NSCLC),growth (SN12C renal),growth (UO-31 renal),growth (TK-10 renal),growth (ACHN renal),growth (A498 renal),growth (CCRF-CEM leukemia),growth (MOLT-4 leukemia),growth (SR leukemia),growth (RPMI-8226 leukemia),growth (OVCAR-8 ovarian),growth (OVCAR-5 ovarian),growth (OVCAR-4 ovarian),growth (SK-OV-3 ovarian) [%],growth (IGROV1 ovarian),growth (OVCAR-3 ovarian),growth (HS 578T breast) [%],growth (NCI/ADR-RES ovarian),growth (CAKI-1 renal) [%]
CCN1CCN(C(=O)[C@@]2(C)CC[C@]3(C)CC[C@]4(C)C(=CC(=O)[C@@H]5[C@@]6(C)CC[C@H](OC7C[C@@H](O)[C@@H](O)C(C)O7)C(C)(C)[C@@H]6CC[C@]54C)[C@@H]3C2)CC1 (stereo partly specified),105%,80.4%,-64.7% (active),-80.8% (active),136%,79.5%,95.5%,0.503% (active),0.754% (active),-4.66% (active),-25.7% (active),12.3%,9.86% (active),0.113% (active),113,26.5%,105%,87.5,47%,–
Nc1c(Cl)cc(N=Nc2ccccc2)cc1Cl,61.3%,69%,95.4%,62.2%,12.8%,97.4%,73.6%,–,90.3%,85.4%,89.9%,104%,31.5%,–,99,12.5%,84.6%,94.8,100%,89.9
CCSc1ncnc2c1ncn2C1OC(CO)C(O)C1O (stereo unspecified),63.4%,51.8%,34.4%,24.5%,37.6%,32.6%,60.9%,23.4%,21.4%,–,38.5%,29.5%,29.5%,46.1%,41.3,2.14% (active),23.4%,–,25.4%,32.2
Cn1cc(-c2csc(-c3cn(C(=O)OC(C)(C)C)c4ccccc34)n2)c2cccnc21,66.3%,72.3%,87.6%,73.7%,102%,77.5%,79.7%,56.8%,50%,–,75.3%,76.3%,104%,–,74.9,59.8%,14.6%,73.1,29.3%,58.7
OCC1OC(n2cnc3c(Cl)ncnc32)CC1O (stereo unspecified),108%,113%,96.5%,76.9%,106%,95.6%,106%,98.2%,91.9%,–,98.3%,104%,101%,120%,104,98.9%,115%,108,118%,94.1
O=c1[nH]c(=S)[nH]c2nc[nH]c12,117%,97.2%,96.2%,62.7%,113%,104%,93.4%,106%,97.8%,–,99.2%,95.2%,–,107%,112,105%,115%,–,95.1%,108
Cc1ccc2c(c1)c(-c1nc(-c3c[nH]c4ncccc34)cs1)cn2C,99.3%,35.1%,90.9%,86.2%,81.5%,98.6%,112%,77.7%,75.2%,–,72.7%,104%,68.6%,–,102,99.2%,139%,109,89.4%,107
O=C(N/N=C/c1ccccc1SSc1ccccc1/C=N/NC(=O)c1ccccc1)c1ccccc1,24.8%,25.8%,43.4%,18.6%,31.8%,15.4%,75.8%,16%,10.8%,18.9%,31.1%,24.9%,85.2%,38.5%,43,30.6%,31.1%,75.4,9.77% (active),–
CCCC1CCCCN1C(=O)OCC(C)C (stereo unspecified),108%,104%,102%,74.5%,107%,100%,108%,96.3%,95.3%,–,108%,105%,102%,113%,–,101%,112%,102,137%,90.2
O=[N+]([O-])c1ccc(/C=N\Nc2ccccc2)cc1,49.5%,76.6%,87.3%,65.5%,111%,72.6%,75.3%,–,89.7%,106%,67.8%,61.8%,88%,–,101,78%,82.5%,63.1,60%,72.8
O=C(O)c1cccc2c1Cc1cc([N+](=O)[O-])ccc1-2,102%,61.9%,103%,103%,123%,102%,93.1%,–,94%,89%,100%,108%,106%,–,107,92.3%,115%,95,100%,89.5
Cc1c(C)c2c(c(C)c1NC(=O)CCCCCCC(=O)O)CCC(C)(CCCC(C)CCCC(C)CCCC(C)C)O2 (stereo unspecified),43.2%,86.3%,77.5%,75.7%,87.6%,101%,–,71.3%,76.7%,6.23% (active),69%,69.1%,121%,58.5%,99.3,89.8%,65.5%,101,77.3%,100
C=C1C(=O)O[C@H]2[C@H]1CC/C(COC(=O)NCCc1c[nH]c3ccccc13)=C\CC[C@@]1(C)O[C@@H]21,61.5%,69.2%,-0.18% (active),-100% (active),-20.7% (active),-93.7% (active),80.8%,3.28% (active),-3.9% (active),0.79% (active),-25.7% (active),36.4%,56.6%,38.4%,89.1,-16.6% (active),-65.6% (active),81,65.9%,–
CN(C)c1ccc(-c2ccc(-c3ccc(C(=N)N)c(F)c3)s2)cc1,-0.355% (active),-73.6% (active),-76.5% (active),-92.6% (active),-85.5% (active),-95.8% (active),4.91% (active),-37.4% (active),-19.3% (active),1.32% (active),-52.6% (active),-26.4% (active),-89.2% (active),-85.1% (active),–,–,-88.2% (active),102,-49.2% (active),–
Cc1cccc(C)c1NC(=O)CSC(=S)N1CCCCC1,97.6%,97.2%,110%,85.6%,89%,101%,99.3%,101%,87.8%,101%,104%,105%,101%,106%,110,90.7%,103%,96.8,103%,–
NCCn1cc(-c2nc(-c3c[nH]c4ncccc34)cs2)c2ccccc21,103%,53.6%,78.7%,51.3%,148%,82.9%,88.2%,88.5%,96.4%,62.6%,78.1%,86.7%,102%,68.2%,–,50.2%,90.8%,84.4,98.1%,–
Cn1cc(-c2csc(-c3cn(CCCN4CCCCC4)c4ccc(F)cc34)n2)c2cccnc21,93.5%,77.3%,83.9%,78.2%,99.7%,83.7%,73.4%,-29.9% (active),70.4%,65.9%,69.2%,95.3%,91.8%,92.8%,99.3,85.2%,93.2%,82.5,89.5%,–
